33 compounds from ChEMBL document CHEMBL3988442, “University of Dundee, Small-Polar-MMV Screening Library” (2021) can be followed below.

Molecules are shown by their SMILES. The whole screen tested about 69,000 compounds, of which about 1,000 (1.4%) showed an effect of 50% or more. This is one part of a sample in which strong results are shown more often than they occur.

The test system of the assay is Leishmania donovani. In words: Leishmania intramacrophage assay. Type of assay: functional, organism-based. Set-up: scale not given: in the data most compounds retested in dose-response had high values.

As for `NC(=O)c1cccc2nc([C@H]3CCN(Cc4ccccc4F)C3)[nH]c12`, the “Percent Effect” value (30.3 µM, […]) amounted to 22.02%.

Turning to `NC(=O)c1cccc2nc([C@H]3CCN(Cc4ccccn4)C3)[nH]c12`, the “Percent Effect” value (30.3 µM, […]) is recorded as 53.25%.

In the case of `Cc1ccc(CN2CC[C@H](c3nc4cccc(C(N)=O)c4[nH]3)C2)cc1`, the “Percent Effect” value (30.3 µM, […]) is reported as -18.93%.

Take `c1ccc(C(CC2CN(Cc3c[nH]cn3)CCO2)c2ccccc2)cc1` (stereo not drawn): for the setting “30.3 µM, […]”, the “Percent Effect” value amounted to 20.85%.

For the compound `CN(C)S(=O)(=O)N(C)C(c1cccc(F)c1)c1ccccn1` (stereo not drawn), the “Percent Effect” value (30 µM) is 24.26%.

On to `Clc1ccc(N2CCC(C3CCN(Cc4cccnc4)CC3)C2)nc1` (stereo not drawn), for which, where the note is “30.3 µM, […]”, the “Percent Effect” value was -2.762%.

For the compound `Clc1ccc(CN2CCC(C3CCN(Cc4cccnc4)CC3)C2)cc1` (stereo not drawn), the “Percent Effect” value (30.3 µM, […]) is 51.57%.

On to `Clc1cccnc1N1CCC(C2CCN(Cc3cccnc3)CC2)C1` (stereo not drawn), for which the “Percent Effect” value (30.3 µM, […]) is on record as -17.23%.

With `Cc1ncsc1CN(Cc1ccccc1)Cc1ncc[nH]1`, the “Percent Effect” value (30.3 µM, […]) was -37.36%.

In the case of `Cc1ncsc1CN(Cc1ccccc1)Cc1ccncc1`, the “Percent Effect” value (30.3 µM, […]) came out at 55.73%.

For `Cc1ncsc1C(=O)N(C)Cc1ccncc1`, the “Percent Effect” value (30 µM, 30.03 µM) is -5.146%.

Regarding `Cc1noc(C2CCN(CC(=O)N3CCNC(=O)C3)CC2)n1`, the “Percent Effect” value (30.3 µM, […]) is listed as -15.33%.

`O=C(O)C1(Cc2cccc(Cl)c2)CCCN(c2ncnc3[nH]ccc23)C1` (stereo not drawn): the “Percent Effect” value (30.3 µM, […]) worked out at 20.11%.

Turning to `CCCSc1nn(CCCN(C)C)c2nc3sc(C)c(CC)c3c(=O)n12`, the “Percent Effect” value (30.3 µM, […]) is -2.726%.

With `O=C(c1ccoc1)N1Cc2cnn(CC3CC3)c2C(COCC2CC2)C1` (stereo not drawn), the “Percent Effect” value (30.3 µM, […]) is on record as -14.05%.

On to `CC(C)C(=O)N1CCC(c2c(C(N)=O)sc3ccccc23)C1` (stereo not drawn), for which the “Percent Effect” value (30.3 µM, […]) is 2.33%.

With `CCCS(=O)(=O)CCN1CCN(C(C#N)c2ccccc2)CC1` (stereo not drawn), the “Percent Effect” value (30.3 µM, […]) amounted to 50.86%.

Turning to `CC(C)S(=O)(=O)CCN1CCN(C(C#N)c2ccccc2)CC1` (stereo not drawn), under “30.3 µM, […]”, the “Percent Effect” value is 27.38%.

With `CS(=O)(=O)CCCN1CCN(C(C#N)c2ccccc2)CC1` (stereo not drawn), the “Percent Effect” value (30.3 µM, […]) was determined as 16.78%.

As to `CC(C)c1nc(C2CCCN(C(=O)CCc3cscn3)C2)no1` (stereo not drawn), for the setting “30 µM”, the “Percent Effect” value came to 12.46%.

On to `Cc1oncc1C(=O)NCC1(O)CCc2ccccc2C1` (stereo not drawn), for which the “Percent Effect” value (30.3 µM, […]) was 25.53%.

Turning to `Cc1nn(C)c(Cl)c1CNCc1cccnc1N1CCOCC1.Cl`, under “30 µM, 30.03 µM”, the “Percent Effect” value is given as 2.073%.

Regarding `Cc1nn(C)c(Cl)c1CNCc1cccnc1N1CCCCC1.Cl`, the “Percent Effect” value (30.3 µM, […]) was -11.04%.

Regarding `Cc1nn(C)c(Cl)c1CNCc1cccnc1N1CCN(C)CC1.Cl`, the “Percent Effect” value (30 µM, 30.03 µM) was 52.88%.

With `Cc1ccc(C)c(S(=O)(=O)CCNC2CCc3ncnn3C2)c1` (stereo not drawn), for the setting “30 µM”, the “Percent Effect” value turned out to be 28.38%.

For the compound `CCc1ncc(CN[C@@H]2CCCN(C(C)=O)[C@H]2c2ccc(C)s2)cn1.Cl`, the “Percent Effect” value (30.3 µM, […]) came to 12.48%.

For the compound `CC(C)c1nc(-c2cc(C(=O)N3CCN(C)CC3)c3ccccn23)cs1.O=C(O)C(F)(F)F`, the “Percent Effect” value (30.3 µM, […]) is recorded as 16.88%.

Consider `CC(C)c1nc(-c2cc(C(=O)O)c3ccccn23)cs1`, for which the “Percent Effect” value (30.3 µM, […]) is on record as -0.8279%.

For the compound `CC(C)c1nc(-c2cc(C(=O)NCCN(C)C)c3ccccn23)cs1.O=C(O)C(F)(F)F`, the “Percent Effect” value (30.3 µM, […]) was found to be 74.71%.

With `Cc1nc(-c2cc(C(=O)NCCN3CCOCC3)c3ccccn23)cs1.O=C(O)C(F)(F)F`, under “30.3 µM, […]”, the “Percent Effect” value is given as -52.36%.

Regarding `CC(C)c1nc(-c2cc(C(=O)NCCCO)c3ccccn23)cs1`, the “Percent Effect” value (30.3 µM, […]) was 30%.

Regarding `Cc1cnc(CNc2ccc(C(=O)NCc3ccco3)cc2C)o1`, the “Percent Effect” value (30.3 µM, […]) was -20.82%.

Regarding `O=C(O)C(F)(F)F.c1cc(CNCC2Cn3nncc3CO2)co1` (stereo not drawn), for the setting “30.3 µM, […]”, the “Percent Effect” value came out at 20.1%.
